Assay results taken from PubChem BioAssay (EPA / NIEHS).
Activity calls are given as the source filed them. How the source made its calls, unless noted: active means hit-call score of the fitted dose curve at least 0.9, where 1 is the maximum; inactive means score below 0.9.

Assays:
SERPINA7 (gene 6906) = test: CCTE_GLTED_hTBG: CCTE's human Thyroxine-binding Globulin (TBG) Inhibition Assay, Great Lakes Toxicology and Ecology Division (GLTED) Lab (AID 2284343; active means hit-call score of the fitted dose curve at least 0.9, where 1 is the maximum;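 further: active chemicals lower fluorescence versus DMSO baseline by displacing probe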)
Method in brief: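 Steps: combine TBG with chemical; incubate 2 hours so that disruptors release ANSA; record fluorescence (380 ex, 475 em). Loss of signal was fitted against DMSO controls.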

[1] = Tanguay_ZF_120hpf_MO24: Oregon State University Tanguay Lab 24 Hour Post-fertilization zebrafish Assay for Mortality (AID 2284389)
Method in brief: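 Embryo death at 24 hpf was recorded as present or absent in Tropical 5D zebrafish, dechorionated at 4 hpf and dosed statically from 6 hpf (28C, 0.64% DMSO); 5 uM trimethyltin chloride served as positive control.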

[2] = Tanguay_ZF_120hpf_CRAN: Oregon State University Tanguay Lab 120 Hour Post-fertilization zebrafish Assay for Craniofacial Malformation (AID 2284397)
Method in brief: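 Scoring of craniofacial malformation as a binary endpoint was done at 120 hpf by brightfield microscopy and was not done in dead embryos. Exposure was static, starting at 6 hpf, in dechorionated wild-type embryos held singly at 28C with 0.64% DMSO final.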

[3] = Tanguay_ZF_120hpf_AXIS: Oregon State University Tanguay Lab 120 Hour Post-fertilization zebrafish Assay for Axial Malformation (AID 2284398)
Method in brief: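 Scoring was binary (present or absent) for body-axis defects, judged by brightfield imaging at 120 hpf in surviving larvae. Exposure was static at 28C from 6 hpf in chorion-free 5D wild-type embryos, with 0.64% DMSO vehicle.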

[4] = Tanguay_ZF_120hpf_MORT: Oregon State University Tanguay Lab 120 Hour Post-fertilization zebrafish Assay for Mortality (AID 2284399)
Method in brief: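 Mortality, recorded present/absent via brightfield imaging at 24 and 120 hpf, in 5D zebrafish embryos exposed statically from 6 hpf after pronase chorion removal. Exposure at 28C, 0.64% DMSO vehicle, DMSO baseline.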

[5] = Tanguay_ZF_120hpf_EDEM: Oregon State University Tanguay Lab 120 Hour Post-fertilization zebrafish Assay for Edema Malformation (AID 2284400)
Method in brief: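 Edema recorded as a binary endpoint under brightfield at 120 hpf, excluding embryos that died. Exposure was static, sealed, 28C, from 6 hpf in dechorionated wild-type larvae, final DMSO 0.64%, DMSO as baseline.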

[6] = Tanguay_ZF_120hpf_MUSC: Oregon State University Tanguay Lab 120 Hour Post-fertilization zebrafish Assay for Muscle Malformation (AID 2284401)
Method in brief: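 Scored as a binary brightfield endpoint at 120 hpf, fitted versus DMSO. Single dechorionated wild-type (Tropical 5D) zebrafish embryos per well, statically exposed at 28C from 6 hpf onward with final DMSO 0.64%.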

[7] = Tanguay_ZF_120hpf_BRN: Oregon State University Tanguay Lab 120 Hour Post-fertilization zebrafish Assay for Brain Region Malformation (AID 2284402)
Method in brief: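 Binary brightfield scoring of brain malformation at 120 hpf in 5D wild-type larvae, chorion removed with pronase at 4 hpf. Static exposure began at 6 hpf, 28C, sealed plates, DMSO 0.64% (vol/vol) as vehicle baseline.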

Measured: AC50

O=[N+]([O-])c1ccc(Cl)c(Cl)c1
inactive: SERPINA7 (gene 6906)

CCCCC(CC)COP(=O)(Oc1ccccc1)Oc1ccccc1 (centres undefined)
active: SERPINA7 (gene 6906) 4.21 µM

O=C(O)C(F)(F)C(F)(F)C(=O)O
not listed: SERPINA7 (gene 6906)
inactive: all other assays above

O=C(O)C(F)(F)OC(F)(F)C(F)(F)OC(F)(F)C(=O)O
not listed: SERPINA7 (gene 6906)
inactive: all other assays above

COC(=O)C(F)(F)C(F)(F)OC(F)(C(F)(F)F)C(F)(F)OC(F)=C(F)F (centres undefined)
active: SERPINA7 (gene 6906) 22.3 µM | [1] 21.4 µM | [4] 22.2 µM
inactive: all other assays above

CCOP(=S)(Oc1ccc([N+](=O)[O-])cc1)c1ccccc1 (centres undefined)
active: SERPINA7 (gene 6906) 1.84 µM

CO/N=C(/C(=O)OC)c1ccccc1COc1ccccc1C
active: SERPINA7 (gene 6906) 34.2 µM

C=CC(=O)OCC(F)(F)C(F)F
active: [3] 54.6 µM | [4] 64 µM | [6] 54.6 µM
not listed: SERPINA7 (gene 6906)
inactive: all other assays above

CCOP(=S)(OCC)SCSCC
active: SERPINA7 (gene 6906) 24.7 µM

O=C(O)C=CC(F)(C(F)(F)F)C(F)(F)F
not listed: SERPINA7 (gene 6906)
inactive: all other assays above

CCCN(CCC)c1c([N+](=O)[O-])cc(C(C)C)cc1[N+](=O)[O-]
active: SERPINA7 (gene 6906) 11.7 µM

CCCCCCCc1ccc(O)cc1
active: SERPINA7 (gene 6906) 18.5 µM

O=C(O)C(F)(OC(F)(F)C(F)(F)C(F)(F)F)C(F)(F)F (centres undefined)
not listed: SERPINA7 (gene 6906)
inactive: all other assays above

c1ccc(OP(Oc2ccccc2)Oc2ccccc2)cc1
inactive: SERPINA7 (gene 6906)

CC(O)C(F)(F)C(F)(F)F (centres undefined)
not listed: SERPINA7 (gene 6906)
inactive: all other assays above

CCC(C)(C)c1ccc(O)cc1
active: SERPINA7 (gene 6906) 50 µM
